Bioassay records as filed in PubChem BioAssay.
PAD4 inh: human PAD4 inhibitors, primary screen, biochemical, fluorescence polarization, 1536-well format. Protein-arginine deiminase type-4 (Homo sapiens), Q9UM07. recombinant PAD4, RCA probe fluorescence polarization. inhibition, % at 6.36 µM. actives 0.41% (n = 330,000). AID 485272, 2010;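 active = percent inhibition above a cutoff equal to the mean of all tested compounds plus 3 SD, cut at about 15% in these data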;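 note: 0% = PAD4 with RCA probe and DMSO and 100% = probe without PAD4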
SIAE primary: human SIAE inhibitors, primary screen, biochemical, fluorescence polarization, FP-Rh probe, 1536-well HTS | Sialate O-acetylesterase (Homo sapiens), Q9HAT2 | SIAE FP-Rh probe binding | inhibition, % at 9.66 µM | actives 0.69% (n = 370,000);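 active = inhibition above a cutoff: mean of compounds within the control limits plus 3 SD of those, cut at about 17% in these data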;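 note: 0% = plate median of compound wells and 100% = probe without SIAE protein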
TCR-CD3 inh: inhibitors of human TCR-CD3 interaction, primary screen, biochemical, fluorescence, TAMRA-labeled TCR probe; AID 651800, 2012; T-cell receptor (TCR); inhibition, % at 9.4 µM; actives 0.37% (n = 360,000); in the data active = inhibition above about 19%;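 note: recombinant mutant TCR 2C K166C tagged with TAMRA read by polarization; 0% = receptor in buffer alone and 100% = receptor with positive control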
PRMT1 inh: PRMT1 methyltransferase inhibitors, primary screen, biochemical, fluorescence polarization. Protein arginine N-methyltransferase 1 (Homo sapiens), Q99873. recombinant PRMT1, activity-based probe fluorescence polarization. inhibition, % at 2.79 µM. actives 1.3% (n = 370,000);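 active = inhibition above about 21% made by adding two undisclosed values, limit read from the data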
Target sequence (Q99873 whole entry, looked up): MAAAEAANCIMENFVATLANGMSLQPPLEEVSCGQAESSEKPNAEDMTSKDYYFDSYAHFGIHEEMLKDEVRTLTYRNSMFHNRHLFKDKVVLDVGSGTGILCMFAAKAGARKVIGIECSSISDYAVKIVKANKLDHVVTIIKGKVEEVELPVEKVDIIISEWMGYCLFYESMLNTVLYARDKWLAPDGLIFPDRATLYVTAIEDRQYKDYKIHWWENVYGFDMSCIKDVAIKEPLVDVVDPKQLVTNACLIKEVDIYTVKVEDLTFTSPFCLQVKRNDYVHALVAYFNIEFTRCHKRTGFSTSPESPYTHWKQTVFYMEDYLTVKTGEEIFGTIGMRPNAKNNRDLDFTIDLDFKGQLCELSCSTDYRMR
PME-1 primary: PME-1 inhibitors via competitive probe labeling, primary screen, biochemical, fluorescence polarization, FP-Rh probe, HTS; Protein phosphatase methylesterase 1 (Homo sapiens), Q9Y570; recombinant PME-1; inhibition, % at 5.9 µM; actives 0.53% (n = 320,000);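 active = inhibition above the campaign mean of all compounds plus 3 SD, cut at about 26% in these data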;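 note: competitive labeling of PME-1 active site by serine hydrolase directed probe; 0% = PME-1 with DMSO and 100% = wells lacking PME-1 enzyme; inhibitors block probe labeling so polarization falls and inhibition rises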
Fam108B counter: mouse Fam108B serine hydrolase inhibitors, primary screen, counter-screen for RBBP9 inhibitor project, biochemical, fluorescence polarization; AID 1947, 2009; recombinant Fam108B, FP-Rh probe fluorescence polarization; inhibition, % at 9.51 µM; actives 0.33% (n = 300,000);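 active = inhibition above the screen mean inhibition plus 3 SD, computed separately per campaign, cut at about 18% in these data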;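 note: inhibitors lower polarization as less probe binds the enzyme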
SIAE confirm: human SIAE inhibitors, retest, confirmation, biochemical, fluorescence polarization, FP-Rh probe, triplicate; shares compounds with SIAE primary; SIAE FP-Rh activity-based probe; inhibition, % at 9.66 µM; actives 13% (n = 2,300); AID 1117263, 2014;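 active = mean inhibition of the replicates above the hit cutoff set in the primary screen, cut at about 17% in these data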;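 note: 0% = SIAE with DMSO and probe and 100% = probe without SIAE; inhibitors lower polarization as more probe stays unbound to SIAE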
* = called active by the depositor; nt = not tested or not shown; ! = a repeat was not active. Only some compounds are listed: those with a hit (about 2.6% of all), similar ones and a draw of the others.

SMILES	PAD4 inh	SIAE primary	TCR-CD3 inh	PRMT1 inh	PME-1 primary	Fam108B counter	SIAE confirm
Clc1ccc2c(N/N=C/c3ccc(Br)cc3)ccnc2c1	-10.9	19.1*	-3.8	3.4	11.1	0.3	12.9
COc1cc(C(=O)Nc2ccc(N3CCN(C(=O)c4ccc(C)cc4)CC3)cc2)cc(OC)c1OC	-8.2	20.7*	1.1	2.0	2.5	-1.3	6.5
CCCNC(=O)C[C@H]1CC[C@H]2[C@@H](COc3ccc(NC(=O)Nc4ccc(C#N)cc4)cc3C(=O)N2C)O1	nt	-1.3	nt	2.2	nt	nt	nt
O=C(Cn1nc(-c2ccccc2)ccc1=O)NCCc1ccccc1F	nt	-0.1	nt	-5.0	nt	nt	nt
Fc1ccccc1-c1ccc(/C=N/Nc2nc3ccccc3[nH]2)o1	-3.9	34.5*	-5.3	1.6	-38.7	7.8	34.5*
Fc1ccccc1Cn1ccc2ccc(-c3ccc4ccn(Cc5ccccc5)c4c3)cc21	nt	8.7	nt	1.1	nt	nt	nt
CC(=O)Nc1ccc(OCC(O)Cn2c(C)nc3ccccc32)cc1 (centres undefined)	2.5	18.6*	3.5	-1.6	-3.8	-2.5	-5.3
CC(=O)NCCC(=O)Nc1cc(S(=O)(=O)Nc2ccc(Cl)cc2)ccc1N1CCCC1	-2.8	17.8*	7.1	3.1	3.2	2.1	4.3
CC(/C=C/c1ccco1)=N\NC(=O)c1cccc(Cl)c1	-4.4	1.3	0.0	0.9	1.2	1.9	nt
O=C1C2CC=CCC2C(=O)N1c1ccc(NCCc2ccccc2)c([N+](=O)[O-])c1 (centres undefined)	1.0	0.4	2.7	-1.1	0.3	4.9	nt
CC(=O)N1CCCN(S(=O)(=O)c2ccc3c(c2)oc(=O)n3C)CC1	nt	2.9	nt	-0.7	nt	nt	nt
O=C(Nc1ccccc1N1CCOCC1)c1cc(-c2ccncc2)nc2ccccc12	-0.2	22.0*	2.0	-2.1	-0.5	-3.0	1.9
COc1ccc(CCNC2CC(=O)N(N(C)C)C2=O)cc1OC (centres undefined)	2.4	5.8	-0.1	2.3	3.3	3.5	nt
COc1cc(O)c(C(CC(=O)N2CCCC(C)C2)c2ccccc2)c(OC)c1 (centres undefined)	nt	-1.7	nt	-0.8	nt	nt	nt
Cc1cccc(C)c1NC(=S)N(CCN1CCCCCC1)Cc1ccco1	-0.1	17.9*	2.3	-0.2	3.7	0.3	4.7
CN1c2ccccc2C2(C)CCCC3=Cc4cc([N+](=O)[O-])cc([N+](=O)[O-])c4OC312 (centres undefined)	-4.5	52.4*	-0.8	0.7	-2.4	5.5	-6.6
COc1ccc(S[C@]2(C(=O)N3CCN(C(C)=O)CC3)CC(=O)N(C(=O)/C=C/c3ccccc3)[C@@H]2c2ccc(OC)cc2)cc1	nt	0.4	nt	17.7	nt	nt	nt
Cn1c(Nc2ccccc2)nc2ccccc21	0.6	4.2	-1.6	2.9	-3.7	4.0	nt
COc1ccc(Cl)cc1NC(=S)N1CCN(C(=O)c2ccco2)CC1	1.5	39.3*	1.8	-2.4	-3.7	0.6	-5.2
O=C(NCC1CCCO1)c1nnc(Cc2ccc(F)cc2)o1 (centres undefined)	-4.2	18.0*	-1.6	-4.0	-3.1	-2.3	-4.8
Cc1cc(C)cc(-c2c(C(=O)c3ccccc3)[nH]c(N)c2C(=O)NCCc2c[nH]c3ccccc23)c1	nt	4.0	nt	-3.9	nt	nt	nt
O=C1C(Nc2ccc(O)cc2)=C/C(=N/S(=O)(=O)c2cccs2)c2ccccc21	nt	21.0*	-6.5	12.9	nt	nt	5.5
C=CCN1C(=O)[C@@H](CC(=O)NCCCOCCCC)[C@]2(C(=O)OC)CCCCC=C12	nt	-5.0	nt	-1.9	nt	nt	nt
COc1ccccc1C1=NOC(Cn2c(NCC3CCCO3)nc3c2c(=O)n(C)c(=O)n3C)C1 (centres undefined)	-0.4	17.4*	2.9	-2.4	-4.7	-0.6	-0.3
CCOc1ccc(-n2c(=S)sc3c(=O)n(-c4ccccc4)c(SC)nc32)cc1	4.3	-1.4	-2.0	0.9	-5.7	0.3	nt
SMILES	PAD4 inh	SIAE primary	TCR-CD3 inh	PRMT1 inh	PME-1 primary	Fam108B counter	SIAE confirm
C=CCOC(=O)C1=C(C)NC(SCC(=O)NC(=O)OCC)=C(C#N)C1c1cccnc1 (centres undefined)	-1.3	17.9*!	-6.2	12.4	0.9	0.8	-0.3
NC(=O)CSc1cn(Cc2ccc(F)cc2)c2ccccc12	0.0	0.6	-14.1	1.2	6.6	-0.1	nt
CC(=O)NC1C(=O)N=C(SCC(=O)Nc2sc3c(c2C#N)CCCCCC3)NC1=O (centres undefined)	8.9	3.8	-3.5	12.7	6.5	2.5	nt
CN(C)CCCN(C(=O)c1ccc(S(=O)(=O)N(C)Cc2ccccc2)cc1)c1nc2cc3c(cc2s1)OCO3	-1.8	21.7*	5.8	-1.3	3.4	4.1	14.7
S=C1NNC2(NN1)C1CC3CC(C1)CC2C3	0.7	-1.4	-4.4	7.7	-0.6	0.5	nt
COc1ccc(C/C(C)=N/NC(=O)c2cccnc2)cc1	-0.9	18.4*	5.5	-1.4	1.9	9.2	0.8
CC(C)c1ccc(NC2CCCN(C(=O)CN3C(=O)CSC3=O)C2)cc1 (centres undefined)	-3.4	17.4*	-4.4	-0.6	-3.2	-0.9	-0.8
COC(=O)[C@@]1(C)[C@H]2C(=O)N(Cc3ccccc3)C(=O)[C@H]2[C@H]2CN=C(SC)N21	3.6	7.3	-4.8	4.1	nt	nt	nt
COc1ccc(C(=O)Nc2ccc(N3CCOCC3)cc2)cc1S(=O)(=O)NC1CCCC1	-0.2	17.1*	-2.9	0.6	2.7	0.4	-5.7
C(=N\Nc1nc2ccccc2[nH]1)/c1ccccn1	nt	2.6	-6.5	2.2	nt	nt	nt
CCCSC1=N/C(=C\c2ccsc2)C(=O)S1	-10.4	-4.3	10.4	-2.8	-5.2	-4.0	nt
NC(=O)N/N=C/c1ccc(-c2ccc([N+](=O)[O-])cc2)o1	1.5	10.9	-6.8	12.9	6.1	1.0	nt
Oc1ccc(/C=N/Nc2ccnc3cc(Cl)ccc23)c(O)c1	-4.5	27.0*	-10.7	-0.3	26.9*	3.5	35.8*
O=[N+]([O-])c1ccc(-c2ccc(/C=N/O)o2)cc1	-2.1	25.2*	-7.6	3.3	-2.4	-1.1	1.9
CCC(CC)c1nnc(NC(=O)CS(=O)(=O)c2ccccc2)s1	-3.9	25.9*	8.0	2.4	1.1	0.5	4.7
O=C(NCc1ccccc1)C1=C[C@@H](c2csc3ccccc23)C[C@@H](OCc2ccc(CO)cc2)O1	2.2	-19.1	0.8	1.2	-13.2	-7.5	nt
Cc1onc(-c2ccccc2Cl)c1C(=O)Nc1ccc(N2CCOCC2)cc1	-2.7	17.1*	-4.5	-1.0	3.7	2.6	1.5
COCCCN1C(=O)[C@H](CC(=O)NCc2cccs2)[C@]2(C(=O)OC)CCCCC=C12	nt	-2.9	nt	1.8	nt	nt	nt
